In PubChem BioAssay AID1508600 (Functional Genomics Laboratory (NCATS/FGL), 2020):
The campaign covered roughly 53,000 sequences. About 3,700 (7%) were called active.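 Rule for the calls: active = gene knockdowns whose robust z-score for IL-1 alpha signal is at least 2 or at most -2, so actives lie on both sides; inactive = the rest.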 The full list was thinned out, with actives kept by preference.

Test: Components of the Cytosolic LPS Sensing Pathway: Gene Identification via Genome-wide siRNA Screen
Settings: RAW264.7 macrophages, IL-1a HTRF, actives lie on both sides, screened at 100 nM (by protocol), cells primed 5 h with Pam3CSK4 first
Excerpt: Non-canonical inflammasome activation by cytosolic LPS is a critical component of the host response to Gram-negative bacterial infection, however we lack a comprehensive understanding of the cellular processes that control this pathway. Here we describe a genome-wide siRNA screen to identify genes regulating the mouse macrophage IL-1 alpha response to cytosolic LPS.
RAW264.7 cells were maintained in complete DMEM media, comprising DMEM with 4.5 g/L glucose, 10% FBS (Gemini Bio-Products, West Sacramento, CA), 2 mM Glutamine (Lonza) and 20 mM HEPES (Lonza), hereafter complete DMEM.
The RNAi screen was conducted in 384-well format using the Ambion Silencer Mouse Genome siRNA Library (#4391425), which consists of three unique, nonoverlapping, nonpooled siRNAs for each of 17,000 gene targets. siRNA reagents ([…]) were stamped into 384-well white flat-bottom microplates (Corning, 3570) using a Velocity11 VPrep liquid handling system (Agilent) integrated into a BioCel robotic platform (Agilent) in columns 1-22, leaving columns 23-24 empty for negative (Ambion, Negative control #1) and positive (mouse Casp4) controls, respectively. The median value of each plate's negative control column was used to normalize sample wells, and the positive control was used to assess transfection efficiency and assay performance.
Lipofectamine RNAiMAX Transfection Reagent ([…]; Invitrogen) was added in […] serum-free, antibiotic-free media to plate wells using a Thermo Scientific Matrix WellMate and Microplate Stacker. Plates were incubated for 45 min at room temperature to allow for the sufficient formation of siRNA-lipid complexes. Cells were seeded at a density of 1x10^4 cells per well in 20 microL media containing 20% (vol/vol) FBS without antibiotics. The final concentration of siRNA in each well was 100 nM. Cells were cultured for 48h at 37 degrees C in 5% CO2 before addition of […] of TLR ligand Pam3CSK4 for 5 hours. The medium was then removed, replaced with […] growth media and cell were transfected with […] of LipidA and TransIT-TKO (Mirus) for 24 hour. At the end of the LipidA treatment, […] of supernatant was transferred to a 384 Greiner Bio-one non-binding low volume plate and […] of IL-1a HTRF reagent (Cisbio, 62MIL1APEH) was added and incubated at room temperature overnight. The plates were read on an EnVision plate reader (PerkinElmer). Cell viability was measured by adding 20ul Cell Titer Glo to the original plate and running a luminescence read on the EnVision. The quantified IL-1a signal for each siRNA gene-targeted well was divided by the median of the negative control wells and multiplied by 100 to achieve a negative control normalized value for each well/siRNA. This normalized value was then used to generate a robust z-score by first taking the log of each value and then by subtracting the median and dividing by the […].

z-score, active:
GGUACACUAUGAGGUCUGCTT against Traf2 2.07
GGCUUUGUAGAAAAUUCAUTT against Polr2a -2.15
GCAGAAAAACAUCCACGACTT against Spn -2.01
GGCCAAAGCUGAUAUGACATT against Ankef1 2.23
GGAGCAUCUCCUCAUGGAUTT against Actl11 2.08
CCAAGAAUGCCCAGCAAGUTT against E4f1 2.39
GGAUUUAUUGACCUCUUAATT against Sp8 2.41
GGUCAAAGGGAAACAAGUUTT against Creb3l4 -2.02
GGAAUACACUCAAUAUUGATT against Nupl1 -2.59
GCAUAGCAGAGAUGAUUCUTT against Trip12 2.15
GGCCCAUUUUGGUGUGCAUTT against Hyal3 -2

z-score, inactive:
GGUCCUACUUACUACUGCCTT against Fam83h 0.265
CGGUGAAAGACUUCAGUAUTT against Ppfibp1 0.578
GGAUGUGGUUCGAGUAUGGTT against Pou5f1 1.79
GCAAAUUCCAGUGAAAGCCTT against Papola 1.12
CCACACCAGAGGUCUUUGATT against Pde4dip -1.74
GGAAGGUAUCUGAGGUCCGTT against 2810408A11Rik -0.106
GGAUUUUCAAUUCAUACCCTT against Psmb1 -0.189
GCCCAGAAUAGACAAACCGTT against Wfdc15b -1.95
GGAAGAAGGUACAUUUCAGTT against Ankrd42 0.362
GGCUGUUGAACAGGUUAUCTT against Mis12 0.645
GCCUGAAUCCGCCACAUUGTT against Cx3cl1 1.6
CCCUUAUUGCUAGACCUAGTT against Map3k11 -1.13
GUCAUGAGAUUGAAUACAATT against Olfr569 -0.0298
GGAGUAGCAGAGCUUCUGGTT against S100a8 0.642
GGCUCUGCUAUUUCUCCUGTT against Olfr17 -1.16
GCAAUUGAAAGUGAACAAUTT against Olfr1360 -0.935
GCUACUGGUUGGGUUGAAGTT against Tbcd 1.47
GGGACGAUGUCACUAUUAATT against Myrip 1.31
GGAUCUGAAGGAAUACUUUTT against Lmf1 1.69
UUUAUACUUCCCUGAUUUUTT against Olfr943 -0.409
GCUCACUGCUACAAAUACCTT against Prss2 -1.82
GCUAGAAGCCUGACAUUUUTT against Tbca -0.538
GGCCAUCACUAUUAGCCUCTT against Vmn1r70 -0.214
GGAGGCACAGAGAUUGAAGTT against Sry 0.247
GGUGAUGUAUGUUACGCUGTT against Srsf1 -0.00436
GGAUCCUUUGGUUAUAAGATT against Nav1 -1.28
GGAGAUGGCCGACUUCUAUTT against Coa8 0.934
GGAUAUCCUUUCAAUAGAATT against Mcf2 -0.225
CCAAGGUGCUGUUGGUAUATT against Ssr2 0.248
GGAAGUCAAGCAAAAGUUUTT against Hsd17b7 -0.516
GGAAGGUUUGUUUUGUUUGTT against Slc24a3 0.0291
CCUGGCCAUGUCGAAAGAUTT against Pla2g6 0.716
GGCCACAAACAGAAUUAUCTT against Mrpl2 -0.219
GGAUGAGGAGGAUACAAAGTT against Eif3c 0.228
GCAUCAUUAUCUUACCAACTT against Olfr826 -0.994
CCCAAGAUGGUAGCAGACATT against Tbxas1 -0.00814
CCAAUAACAGGAUUGAGAATT against Tnfrsf8 -0.528
GGAAUGAAGCCUGAACAGATT against Strc 0.151
GGGAAGUGACAUAUUCUCGTT against Brf2 -0.277
CCAUCAUGCCCUGUUUGCATT against Cdc42ep3 0.393
GGAUAAACGGACAGGCCCATT against Socs2 0.282
GGUAAUUGAGCUGAGUUCUTT against Rad54l2 0.479
GGAACAAAGAGUUUAAGGATT against Olfr1415 0.379
GCUGAGAGUGAACCGAUGUTT against Dyrk4 1.54
GGAAGAAAAGACUUAUCGUTT against Jkamp -0.663
CCAAUCGUAAUGACAAUUCTT against Myo1d -0.857
GGAAGACUUGAGAAAUCACTT against Coro1c 1.24
GGCCAUUUCUUUCAUAGAUTT against Dusp6 0.509
GGCUAAAAUAAGCAAUCUGTT against Optc -1.35
GCCCGCAUUCUUAUUCGAUTT against Tmem64 -1.13
CCGAUGACAAUCGGCCCUUTT against Gja8 0.74
GCUUUGGUUGCUAACCCAATT against Slc45a2 0.407
GGAGCUCUAAAAUUGACUUTT against Zfp92 1.17
GGAUGAGAAUGGUUAUACUTT against Asz1 0.328
UUCCAUUCAUAUGUCUUGATT against Tas2r109 0.00348
CCUGGCUGUAAUCACCAUCTT against Olfr1160 0.953
GGAGAGAGGAUAAGUCACATT against Jsrp1 -1.44
